# From PubChem BioAssay (EPA / NIEHS)
# The source made the active and inactive calls. The calls were made as follows: active = hit-call score of the fitted dose curve at least 0.9, where 1 is the maximum; inactive = score below 0.9.
# Read-out: Transforming Growth Factor (TGFA), TGFA (gene 7039)
# Test: LTEA_HepaRG_TGFA: Life Technologies and Expression Analysis (LTEA) Assay for Transforming Growth Factor (TGFA) using HepaRG (AID 2283532)
# Details: mRNA level, 48 h; actives raise or lower the signal
# Method: LTEA_HepaRG is a cell based, multiplexed-readout assay that uses HepaRG, a human liver cell line, with measurements taken at 48 hours after chemical dosing on a 96-well plate.LTEA_HepaRG_TGFA is one of 102 assay component(s) measured in the LTEA HepaRG cell culture assay. It is a marker of Cell proliferation, survival, death.Data from the assay component LTEA_HepaRG_TGFA was analyzed into 1 endpoint. This assay endpoint, LTEA_HepaRG_TGFA, was analyzed with bidirectional fitting relative to DMSO as the negative control and baseline of activity. Using a type of inducible reporter, measures of mRNA induction for gain or loss-of-signal activity can be used to understand regulation of transcription factor activity. To generalize the intended target to other relatable targets, this assay endpoint is annotated to the growth factor intended target family, where the subfamily is EGF-like domain.
# A total of 1060 chemcials from the ToxCast library were tested in eight-point concentration-response experiments. Cell culture and cytotoxicity assays were conducted at Thermo Fisher Scientific's Custom Services facility (Madison, WI). A single lot of human HepaRG cells (Thermo Fisher Scientific, Frederick, MD) was used for the cell culture experiments. 96-well format collagen type I coated plates of human HepaRG cells were prepared using established methods. Briefly, cryopreserved HepaRG cells were thawed, plated at a density of approximately 100,000 cells/well in HepaRG Thaw, Plate, and General Purpose media (HPRG770, Thermo Fisher Scientific), and incubated for 48 hours. 0.5% DMSO was selected as vehicle control to balance the requisite need of DMSO in HepaRG cultures to maintain differentiation (for example, baseline metabolism, proportions of hepatocytes vs. cholangiocytes), while enabling further hepatic receptor pathway activation (for example, PXR and CAR) in response to chemical exposure. 48 hours after plating, the culture medium was replaced with HepaRG Serum-Free Incudtion Media. Cells were exposed to each test chemical in duplicate and maintained in CO2 incubators for another 48 hours. Chemical plates were thawed to room temperature and 200x concentrations of treatment groups were prepared. 8-point conentration-reponse curves were made with the highest exposure at 100 uM, followed by half-log dilutions, all in 0.5% DMSO. Each test plate contained variouse controls, induction positive controls (1mM phenobarbital), cytotoxicity positive controls ([…] aflatoxin B1), vehicle controls (0.5% DMSO), and total lysis controls (0.5% DMSO). Cell morphology images were taken using an Essen IncuCyte FLR automated microscope, with six 96-well plates imaged in about 24 minutes. Images were captured and exported and JPEG files. Spent culture media was transfered to black-well plates for the LDH assay, and remaining media was sorted at -80 C for later use. Cells were treated with RLT buffer and frozen until shipped for gene expression analysis. Total RNA was isolated from the cell suspension in 75 uL of Buffer RLT (Qiagen, Germantown, MD 20874) by Quintiles/Expression Analysis (Durham, NC) using a custom isolation procedure. Total RNA from each plate well was transferred to a preamplification plate. Fluidigm's 96.96 Dynamic ArrayTM (Fluidigm, Amsterdam, the Netherlands) technology was used for gene expression analyses by quantitative reverse transcription polymerase chain reaction (qRT-PCR, performed by Quintiles/Expression Analysis, Durham, NC)89. Standard TaqManTM Assays (Applied Biosystems/ThermoFisher Scientific, Foster City, CA) were used to assess the expression of 93 genes selected based on their selectivity and sensitivity to important hepatic receptors known to be modulated by environmental chemicals; importance in human hepatocyte functionality; and hepatotoxicity. […]
Compound,outcome,AC50
CCCCCCCCCCCCN1CCCC1=O,inactive,–
c1ccc2cc3c(ccc4ccccc43)cc2c1,inactive,–
c1ccc2c(c1)ccc1ccccc12,inactive,–
COCC(C)O (stereo not given),inactive,–
COC(=O)CCCCC(=O)OC,inactive,–
CCCCCCCCOC(=O)CCCCCCCCC(=O)OCCCCCCCC,inactive,–
CCCOC(=O)c1ccc(O)cc1,inactive,–
CCCOc1sc(C(=O)N2CCC(c3cc(CN)ccc3F)CC2)c(C)c1Br,inactive,–
Nc1cccc2c(N)cccc12,inactive,–
CCCCC(CC)COC(=O)CCCCC(=O)OCc1ccccc1 (stereo not given),inactive,–
CCCCCCCCC(=O)O,inactive,–
CC(C)(C)c1cc(C(C)(C)C)c(O)c(C(C)(C)C)c1,inactive,–
Oc1cccc(O)c1,inactive,–
C=C(C)C(=O)OCCC(F)(F)C(F)(F)C(F)(F)C(F)(F)C(F)(F)C(F)(F)F,inactive,–
CCCCC(CC)COC(=O)CCCCC(=O)OCC(CC)CCCC (stereo not given),inactive,–
NC(=O)N(O)[C@@H]1C=C[C@H](Oc2cccc(Oc3ccc(F)cc3)c2)C1,–,76.2 µM (active)
CCCCCCC(=O)O,inactive,–
CC(=O)CC(C)(C)O,inactive,–
CN1CCN(c2ccccc2/C=C2\SCCN(c3ccc(Cl)c(Cl)c3)C2=O)CC1,–,96.2 µM (active)
OC1CCCCC1,inactive,–

Compound,outcome,AC50
CC(=O)NC1(c2cccc(F)c2)CCN(CC[C@@]2(c3ccc(Cl)c(Cl)c3)CN(c3ccccc3)C(=O)CO2)CC1,inactive,–
CCC(C)(C)C1CCC(O)CC1 (stereo not given),inactive,–
CN1CCC[C@H]1c1cccnc1,inactive,–
CC(C)(C)c1cccc(C(C)(C)C)c1O,inactive,–
CC1=C(/C=C/C(C)=C/C=C/C(C)=C/C(=O)O)C(C)(C)CCC1,inactive,–
OC1CCC(C2CCCCC2)CC1 (stereo not given),inactive,–
N#C[C@@H]1CC(F)(F)CN1C(=O)CNC1CC2CCC(C1)N2c1ncccn1 (stereo not given in full),inactive,–
CC(O)CO (stereo not given),inactive,–
ClC1=C(Cl)C(Cl)(Cl)C(Cl)=C1Cl,inactive,–
O=C(OCCOCCOC(=O)c1ccccc1)c1ccccc1,inactive,–
CC[C@H](c1ccc(O)cc1)[C@@H](CC)c1ccc(O)cc1,inactive,–
COCC(C)OCC(C)O (stereo not given),inactive,–
CCCCCCCCCCCCc1ccccc1S(=O)(=O)O,–,32.5 µM (active)
C#C[C@]1(O)CC[C@H]2[C@@H]3CCC4=CC(=O)CC[C@@H]4[C@H]3CC[C@@]21C,inactive,–
O=C(O)Cc1cc(I)c(Oc2cc(I)c(O)c(I)c2)c(I)c1,inactive,–
OCCC(F)(F)C(F)(F)C(F)(F)C(F)(F)C(F)(F)C(F)(F)F,inactive,–
CC(C)(C)c1ccc(O)c(C(C)(C)C)c1,inactive,–
Cc1cc(C)c(O)c(C)c1,inactive,–
CCC(=C(c1ccc(O)cc1)c1ccc(OCCN(C)C)cc1)c1ccccc1,inactive,–
CC(C)CCCCCCOC(=O)CCCCC(=O)OCCCCCCC(C)C,inactive,–
